Among the data in PubChem BioAssay (Tox21) are Potency and outcome values, retold here.

Records with an inconclusive call do not appear. Some structures have more than one record in an assay (separate samples or runs), and their calls can disagree. Calls of active or inactive are those of the source. Unless noted, calls come from the whole dose curve; as a rule, active = well fitted curve in the direction sought with a large enough effect in the repeat runs; inconclusive = weak or mixed curves; inactive = no such curve, though single readings can be large; an effect the other way counts as inactive or inconclusive.

A short description of assay [1]: A CellTox Green Cytotoxicity Assay to monitor cytotoxicity in HEK293 cells - 32 hour (AID 1224881). Note: nearly all actives have a fitted effect of over 40% in size. Put shortly:
(§1)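 Seeding of HEK293 cells together with cytotoxicity dye preceded a 5 h incubation at 37 C/5% CO2. Test compounds in DMSO were then added and fluorescence monitored across 40 h.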

A short description of assay [2]: A CellTox Green Cytotoxicity Assay to monitor cytotoxicity in HepG2 cells - 0 hour (AID 1224882). Note: nearly all actives have a fitted effect of over 35% in size. The method, boiled down:
(§2)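 Nonlytic assay: viable cells exclude the dye, so fluorescence scales with cell death. HepG2 at 600 cells/well, compounds added after 5 h, signal read across 40 h.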

The nature of assay [3]: A CellTox Green Cytotoxicity Assay to monitor cytotoxicity in HepG2 cells - 32 hour (AID 1224883). Note: nearly all actives have a fitted effect of over 50% in size. The method, boiled down: as §2
The nature of assay [4]: A CellTox Green Cytotoxicity Assay to monitor cytotoxicity in HEK293 cells - 8 hour (AID 1224884). Note: nearly all actives have a fitted effect of over 35% in size. Put shortly: as §1
Assay [5] is described as follows: qHTS RealTime-Glo MT Cell Viability Assay in HEK293 cells - 24 hour (AID 1224886). Note: top concentration of the series differs between compounds; nearly all actives have a fitted effect of over 50% in size. Put shortly: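 Nonlytic real-time viability readout: viable cells convert prosubstrate to NanoLuc substrate, giving luminescence proportional to live cell number. HEK293, 600 cells/well, compound added after 5 h, continuous culture at 37 C.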
In general terms: Quantitative high-throughput screening tests each substance at several concentrations.

Assay [6] can be described thus: qHTS RealTime-Glo MT Cell Viability Assay in HEK293 cells - 8 hour (AID 1224887). Note: nearly all actives have a fitted effect of over 50% in size. Note: potency is the fitted concentration of half-maximal effect. The method, boiled down:
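Tox21 screen in HEK293 using RealTime-Glo MT chemistry, with cells and reagent co-dispensed. Luminescence proportional to viable cell number was captured at intervals during 40 h compound exposure at 37 C.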

Assay [7] is described as follows: A CellTox Green Cytotoxicity Assay to monitor cytotoxicity in HEK293 cells - 16 hour (AID 1224888). Note: nearly all actives have a fitted effect of over 35% in size. The method, boiled down:
as §1

Assay [8] is described as follows: qHTS RealTime-Glo MT Cell Viability Assay in HepG2 cells - 0 hour (AID 1224889). Note: nearly all actives have a fitted effect of over 50% in size. The method, boiled down:
(§3)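 Luminescence read-out: viable HepG2 cells reduce a prosubstrate to a NanoLuc substrate, giving a signal proportional to live cell number. Reads taken at 0, 8, 16, 24, 32 and 40 h of compound exposure at 37 C.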

A short description of assay [9]: A CellTox Green Cytotoxicity Assay to monitor cytotoxicity in HepG2 cells - 8 hour (AID 1224890). Note: nearly all actives have a fitted effect of over 45% in size. The method, boiled down: as §2
Assay [10] is described as follows: qHTS assay to identify small molecule antagonists of the estrogen receptor alpha (ER-alpha) signaling pathway using the BG1 cell line in the presence of 0.1 nM 17-beta-estradiol - cell viability counter screen (AID 1259241). Note: nearly all actives have a fitted effect of over 40% in size. The method, boiled down:
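Cells were plated and left 24 hr, compounds in DMSO were pinned in, 17beta-estradiol was added to 0.1 nM final, and after 22 hr CellTiter-Fluor reagent was added for 30 min before fluorescence was read.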

The nature of assay [11]: qHTS assay to identify small molecule antagonists of the androgen receptor (AR) signaling pathway using the MDA cell line in the presence of 0.5 nM R1881 - cell viability counter screen (AID 1259242). Note: nearly all actives have a fitted effect of over 45% in size. Put shortly:
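R1881 at 0.5 nM final stimulated MDA-kb2 cells during 16 hr compound treatment at 37C. Cytotoxicity read: CellTiter-Fluor fluorescence after 30 min.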

Assay [12] concerns the target Estrogen receptor (Homo sapiens) (UniProt P03372). Put plainly: qHTS assay to identify small molecule antagonists of the estrogen receptor alpha (ER-alpha) signaling pathway using the BG1 cell line in the presence of 0.1 nM 17-beta-estradiol (AID 1259244). Note: nearly all actives have a fitted effect of over 50% in size. Note: potency is the fitted concentration of half-maximal effect. The method, boiled down:
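VM7Luc4E2; 4xERE-luciferase; 0.1 nM E2 final; 22 h co-incubation, 37C; ONE-Glo luminescence after 30 min at room temperature.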

Assay [13] can be described thus: qHTS assay to identify small molecule HDAC inhibitors (AID 1259364).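 Note: wild-type HCT-116 cells with endogenous class I/II HDAC activity; top concentration of the series differs between compounds; nearly all actives have a fitted effect of over 45% in size.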 Put shortly: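 Relative class I and II HDAC activity is taken from the luminogenic signal in HCT-116 cells, with compound exposure 2 hr and reagent development 30 min at room temperature.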
Assay [14] can be described thus: qHTS assay to identify small molecule HDAC inhibitors - cell viability counter screen (AID 1259365). Put shortly:
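Counter screen in wild-type HCT-116 cells: compounds dissolved in DMSO are pin-transferred onto overnight-plated cells and left 2hr at 37C. ATP-based CellTiter-Glo luminescence then measures viable cells.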

Assay [15] is described as follows: qHTS assay to identify small molecule agonists of the sonic hedgehog signaling (Shh) pathway - cell viability counter screen (AID 1259366). Note: nearly all actives have a fitted effect of over 50% in size. Note: potency is the fitted concentration of half-maximal effect. Put shortly: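 Cells are plated at 2,000 per well and left 4hr at 37C, 5% CO2 before compound addition. After 23hr of treatment, CellTiter-Fluor reagent is added for 1hr at 37C and fluorescence is measured.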
A short description of assay [16]: qHTS assay to identify small molecule antagonists of the sonic hedgehog signaling (Shh) pathway - cell viability counter screen (AID 1259367). Note: nearly all actives have a fitted effect of over 55% in size. Note: potency is the fitted concentration of half-maximal effect. The method, boiled down:
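NIH/3T3-derived Gli1-Luc reporter cells, 2,000/well, plated 4 hr before compound addition, then stimulated with conditioned medium for 24 hr at 37C. Viability measured in the same wells by CellTiter-Fluor fluorescence, reagent added at 23 hr for 1 hr.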

A short description of assay [17]: qHTS assay to identify small molecule agonists of the sonic hedgehog signaling (Shh) pathway (AID 1259368; calls by dose curve;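 note: NIH/3T3-derived 3T3Gli1-Luc cells carrying a stable Gli1-driven firefly luciferase reporter; series mostly up to about 92 µM; nearly all actives have a fitted effect of over 15% in size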). The method, boiled down: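 Mouse fibroblast (NIH/3T3) reporter cells with stably integrated Gli1-Luc were treated 24 hr with compound; firefly luciferase luminescence served as the read-out.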
Assay [18] in a line: qHTS RealTime-Glo MT Cell Viability Assay in HepG2 cells - 16 hour (AID 1224885). Note: nearly all actives have a fitted effect of over 50% in size. Note: potency is the fitted concentration of half-maximal effect. The method, boiled down:
as §3

Assay [19] can be described thus: qHTS assay to identify small molecule phospholipidosis (PLD) inducers (AID 1259344; active = well fitted curve in the direction sought with a large enough effect; an effect the other way counts as inactive or inconclusive). Put shortly:
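HepG2 cells, 900/well, treated with compound plus LipidTOX Red for 24 h at 37 C; amiodarone positive and DMSO negative controls. Fixed with paraformaldehyde/Hoechst, then high-content imaging scored LipidTOX pit count and integrated intensity per well and per cell.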

For assay [20], the target named is Androgen receptor (Homo sapiens) (UniProt P10275). The assay can be described thus: qHTS assay to identify small molecule antagonists of the androgen receptor (AR) signaling pathway using the MDA cell line in the presence of 0.5 nM R1881 (AID 1259243). Note: nearly all actives have a fitted effect of over 50% in size. Put shortly: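 We exposed MDA-kb2 cells to compounds under 0.5 nM R1881 stimulation for 16 hr at 37C and quantified MMTV-driven luciferase by luminescence.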
Androgen receptor (Homo sapiens), sequence (P10275 whole entry, looked up): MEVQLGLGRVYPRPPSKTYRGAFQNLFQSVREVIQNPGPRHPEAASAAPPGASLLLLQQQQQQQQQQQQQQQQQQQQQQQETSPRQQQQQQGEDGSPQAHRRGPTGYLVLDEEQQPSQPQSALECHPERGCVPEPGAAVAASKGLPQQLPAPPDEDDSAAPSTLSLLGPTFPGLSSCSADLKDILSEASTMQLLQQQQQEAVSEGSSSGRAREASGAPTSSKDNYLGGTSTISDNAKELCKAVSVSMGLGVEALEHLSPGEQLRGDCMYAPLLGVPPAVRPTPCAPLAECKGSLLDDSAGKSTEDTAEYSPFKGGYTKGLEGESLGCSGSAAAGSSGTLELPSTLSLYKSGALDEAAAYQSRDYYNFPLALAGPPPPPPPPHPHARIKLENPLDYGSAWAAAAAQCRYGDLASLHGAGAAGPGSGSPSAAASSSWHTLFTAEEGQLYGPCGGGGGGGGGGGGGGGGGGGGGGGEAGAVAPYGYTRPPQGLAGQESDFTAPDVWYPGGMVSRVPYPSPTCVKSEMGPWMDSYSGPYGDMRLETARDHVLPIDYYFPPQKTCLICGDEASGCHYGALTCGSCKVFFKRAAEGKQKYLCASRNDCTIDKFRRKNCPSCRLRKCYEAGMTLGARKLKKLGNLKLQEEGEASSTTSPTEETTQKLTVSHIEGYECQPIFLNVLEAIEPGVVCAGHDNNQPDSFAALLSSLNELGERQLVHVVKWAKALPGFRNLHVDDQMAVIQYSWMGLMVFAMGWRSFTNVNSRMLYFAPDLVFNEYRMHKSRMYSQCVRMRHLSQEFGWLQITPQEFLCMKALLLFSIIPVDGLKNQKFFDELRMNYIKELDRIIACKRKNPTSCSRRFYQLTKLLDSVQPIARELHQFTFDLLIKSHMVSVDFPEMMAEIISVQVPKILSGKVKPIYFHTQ

Estrogen receptor (Homo sapiens), sequence (P03372 whole entry, looked up): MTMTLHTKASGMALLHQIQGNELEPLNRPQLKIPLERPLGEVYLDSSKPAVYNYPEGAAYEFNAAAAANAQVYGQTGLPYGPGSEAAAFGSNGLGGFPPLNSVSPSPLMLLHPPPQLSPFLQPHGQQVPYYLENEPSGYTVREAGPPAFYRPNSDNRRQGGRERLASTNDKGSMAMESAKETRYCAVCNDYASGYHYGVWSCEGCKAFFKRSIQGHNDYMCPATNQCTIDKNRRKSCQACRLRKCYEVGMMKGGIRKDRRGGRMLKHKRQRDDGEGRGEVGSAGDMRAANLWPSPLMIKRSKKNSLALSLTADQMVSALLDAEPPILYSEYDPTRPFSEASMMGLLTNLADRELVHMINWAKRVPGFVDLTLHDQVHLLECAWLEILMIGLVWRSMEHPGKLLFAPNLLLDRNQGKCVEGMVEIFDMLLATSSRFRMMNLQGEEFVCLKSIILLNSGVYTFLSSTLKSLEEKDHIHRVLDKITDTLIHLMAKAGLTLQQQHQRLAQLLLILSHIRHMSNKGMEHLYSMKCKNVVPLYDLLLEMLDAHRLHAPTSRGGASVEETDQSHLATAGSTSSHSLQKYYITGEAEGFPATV

On to `CC1(C)CC(N)CC(C)(CN)C1` (centres undefined), for which the Potency entry in assay [1], in assay [3], in assay [5], in assay [6], in assay [7] and in [8] was “inactive” throughout. The Potency entry in assay [10], in assay [11], in [12], in assay [13], in assay [15] and in assay [16] was “inactive” in each case. In addition, the call in assay [2], in assay [4], in [9], in [14] and in assay [17] was inactive.

`CC(=O)OC1CC(C)OC(C)O1` (centres undefined): the Potency entry in assay [1], in assay [3], in assay [18], in assay [5], in [6] and in assay [7] was “inactive” in each case. For the same molecule, the Potency result in [8], in assay [10], in assay [11], in assay [15] and in [16] was “inactive” throughout. Further, the result in assay [2], in [9], in assay [14] and in assay [17] was inactive.

For `N[C@H](Cc1c[nH]c2ccccc12)C(=O)O`, the Potency entry in assay [1], in assay [3], in assay [5], in assay [6], in assay [7] and in [8] was “inactive” throughout. Besides, the Potency entry in [10], in assay [11], in assay [13] and in assay [16] was “inactive” throughout. The molecule was classed as inactive in assay [2], in [4], in [9], in [19], in assay [14] and in assay [17].

On to `O=C(O)Cn1c(=O)n(Cc2ccc(Br)cc2F)c(=O)c2ccc(Cl)cc21`, for which the Potency entry in [1], in assay [3], in assay [8], in [10], in assay [11] and in assay [20] was “inactive” each time. Besides, the Potency result in [12] and in assay [13] was “inactive” each time. In addition, the molecule was classed as inactive in assay [2], in assay [4], in assay [9], in assay [14] and in [17]. Moreover, the Potency is 24.5 µM (active) in assay [18], 27.3 µM (active) in assay [15] and 21.7 µM (active) in assay [16].

For `CC(C)CCCCCCCOC(=O)CCCCC(=O)OCCCCCCCC(C)C`, the Potency entry in assay [1], in assay [3], in [5], in [6], in [7] and in assay [8] was “inactive” in each case. Further, the Potency entry in [10], in [11], in assay [13] and in assay [16] was “inactive” each time. The molecule was called inactive in assay [2], in [4], in assay [9], in assay [14] and in [17].

Regarding `COc1ccc(CCC(C)=O)cc1`, the Potency entry in [1], in assay [3], in [6], in [7], in [8] and in assay [10] was “inactive” each time. For the same molecule, the Potency result in [11], in assay [15] and in assay [16] was “inactive” each time. Also, the outcome in assay [2], in assay [4], in assay [9], in assay [14] and in assay [17] was inactive.

With `CCOCC(=O)O`, the Potency entry in assay [1], in assay [3], in assay [6], in [7], in assay [8] and in assay [10] was “inactive” in each case. Moreover, the Potency result in assay [11], in assay [12], in [13], in [15] and in assay [16] was “inactive” in each case. Besides, the call in assay [2], in assay [4], in [9], in [14] and in assay [17] was inactive.

Consider `O=C(O)c1ccc(S(=O)(=O)N(Cl)Cl)cc1`, for which the Potency result in assay [1], in [3], in assay [18], in [8], in [10] and in [11] was “inactive” throughout. For the same molecule, the Potency entry in assay [15] and in assay [16] was “inactive” in each case. The call in assay [2], in assay [4], in assay [9], in assay [19], in assay [14] and in assay [17] was inactive. The Potency in assay [6] was 49.3 µM (active) and inactive; in [12], 38.8 µM (active) and inactive.

As to `CC(C)OC(=O)COc1ccc(Cl)cc1Cl`, the Potency entry in assay [1], in [3], in assay [18], in assay [6], in assay [8] and in [10] was “inactive” in each case. Besides, the Potency entry in [11], in assay [12] and in assay [16] was “inactive” in each case. In addition, the outcome in [2], in assay [4], in assay [9], in assay [14] and in assay [17] was inactive.

Turning to `CCCCCCCCCCCC(=O)OC`, the Potency result in assay [1], in [3], in assay [6], in [7], in [8] and in assay [10] was “inactive” each time. Further, the Potency result in assay [11], in [12], in assay [15] and in [16] was “inactive” in each case. Also, the molecule was classed as inactive in [2], in assay [4], in [9], in assay [14] and in assay [17].
